In PubChem BioAssay (NCI):
About 79,000 compounds went through this panel and 15% of them were active in at least one assay; those are over-represented in the sample as a whole. A number with no mark means an inactive call. Calls of active or inactive are those of the source. Cut-off read from the data, not from the text of the source: active = growth inhibition above about 70%; inactive = the rest.

Experiments:
[1] = NCI Yeast Anticancer Drug Screen. Data for the rad50 strain (AID 155);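 note: 0% = growth of vehicle-only cultures of the same strain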; settings: S. cerevisiae rad50 strain growth inhibition, stronger effect = higher value
Procedure, shortened: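 Yeast carrying a defined DNA repair defect were exposed to test compounds, and growth was compared with vehicle-treated controls to give percent inhibition.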

[2] = NCI Yeast Anticancer Drug Screen. Data for the mec2-1 strain (AID 157); settings: S. cerevisiae mec2-1 strain, stronger effect = higher value
Procedure, shortened: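 Readout is yeast growth inhibition, normalised to vehicle-treated controls, in the mec2-1 strain exposed to compound.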

[3] = NCI Yeast Anticancer Drug Screen. Data for the sgs1 mgt1 strain (AID 161);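 note: 0% = growth of cultures given vehicle only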; settings: S. cerevisiae sgs1 mgt1 strain, stronger effect = higher value
Procedure, shortened: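 Yeast cells carrying a defined DNA-repair defect were exposed to test compounds. Growth inhibition was measured relative to vehicle-treated controls.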

[4] = NCI Yeast Anticancer Drug Screen. Data for the cln2 rad14 strain (AID 165);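 note: 0% = growth equal to vehicle treated cultures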; settings: S. cerevisiae cln2 rad14 strain, stronger effect = higher value
Procedure, shortened: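 Relative to vehicle controls, growth inhibition of compound-treated cln2 rad14 yeast was recorded.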

[5] = NCI Yeast Anticancer Drug Screen. Data for the bub3 strain (AID 167); settings: S. cerevisiae bub3 mutant strain, stronger effect = higher value
Procedure, shortened: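 Compounds were applied to a genetically altered yeast strain carrying a cell-cycle control defect. Growth inhibition was scored against vehicle-treated controls.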

[6] = NCI Yeast Anticancer Drug Screen. Data for the mlh1 rad18 strain (AID 175); settings: S. cerevisiae mlh1 rad18 strain growth inhibition, stronger effect = higher value
Procedure, shortened: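 Test agents were incubated with a yeast strain of defined genotype (DNA damage repair defect). Inhibition of growth was derived by comparison with vehicle-exposed cultures.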

[7] = at 5.0 µM (retest, dose inferred, filed as 0.5)
[8] = at 50.0 µM (retest, dose inferred, filed as 5.0)

SMILES | growth inhibition [1, 7] | growth inhibition [1, 8] | growth inhibition ([1]; at 50.0 µM) | growth inhibition [2, 7] | growth inhibition [2, 8] | growth inhibition ([2]; at 50.0 µM) | growth inhibition [3, 7] | growth inhibition [3, 8] | growth inhibition ([3]; at 50.0 µM) | growth inhibition [4, 7] | growth inhibition [4, 8] | growth inhibition ([4]; at 50.0 µM) | growth inhibition [5, 7] | growth inhibition [5, 8] | growth inhibition ([5]; at 50.0 µM) | growth inhibition [6, 7] | growth inhibition [6, 8] | growth inhibition ([6]; at 50.0 µM)
CC(CN(C)C)C(/C=C/c1ccc(F)cc1)=N\Nc1ccccc1 (stereo not given) | -8% | 51% | 30.1% | -11% | 1% | 12.6% | -15% | 13% | 42.6% | 5% | 46% | 3.65% | -1% | 39% | 15.9% | 0% | 29% | 75.7% (active)
O=C(/C(=C\c1ccccc1)c1ccccc1)c1ccc(Br)cc1 | 7% | -9% | 10.2% | 3% | 4% | -16.2% | 4% | 5% | 24.6% | 0% | -8% | 47.1% | 1% | 9% | 11.8% | -8% | 2% | 17.4%
O=C1C=CC(=Nc2ccc(O)c3ncccc23)c2cccnc21 | 34% | 92% (active) | 94% (active) | 11% | 96% (active) | 95% (active) | 29% | 96% (active) | 95.2% (active) | -1% | 95% (active) | 86.7% (active) | 17% | 94% (active) | 95.6% (active) | 50% | 95% (active) | 92.4% (active)
CN(C)CCC(/C=C/c1ccccc1)=N\Nc1ccc(Cl)cc1 | 27% | 99% (active) | 99.2% (active) | 17% | 99% (active) | 99% (active) | 56% | 100% (active) | 99.1% (active) | 12% | 99% (active) | 99.2% (active) | 46% | 99% (active) | 99.3% (active) | 42% | 99% (active) | 85.3% (active)
S=C1C(=Nc2ccccc2)N(c2ccccc2)/C(=N\c2cccc[n+]2Cc2ccccc2)N1c1ccccc1 | -17% | 89% (active) | 96.6% (active) | -10% | 99% (active) | 97.9% (active) | -1% | 72% (active) | 98.7% (active) | -17% | 48% | 94.5% (active) | -20% | 85% (active) | 98% (active) | -23% | 96% (active) | 98.2% (active)
O=[N+]([O-])c1ccc(/C=N/O)s1 | -11% | 99% (active) | 99.5% (active) | 3% | 100% (active) | 99.7% (active) | -7% | 99% (active) | 97.7% (active) | 10% | 95% (active) | 99.2% (active) | -17% | 99% (active) | 99.7% (active) | 12% | 99% (active) | 99.3% (active)
COC(=O)c1ccc(Cl)c(Cl)c1 | 1% | 20% | 8.2% | -2% | 2% | 6.75% | 2% | 11% | 11.8% | 1% | 0% | 75.3% (active) | 12% | 13% | 22% | 1% | 17% | -0.65%
N#CC1C(=O)NC(=O)C(C#N)C1c1ccc(Cl)c(Cl)c1 (stereo not given) | -1% | 42% | 89.2% (active) | -1% | 35% | 39.5% | 1% | 26% | 57.5% | -7% | -2% | 21.9% | -8% | 34% | 58.3% | -2% | 53% | 63.4%
OC(CC(O)(C(F)(F)Cl)C(F)(F)Cl)c1ccccc1 (stereo not given) | 31% | 66% | 88.1% (active) | 10% | 62% | 90.7% (active) | 42% | 72% (active) | 92.1% (active) | 35% | 58% | 85.8% (active) | 37% | 69% | 88.6% (active) | 26% | 59% | 89.3% (active)
CCCCCN(C(=O)CCl)c1ccccc1 | 2% | 36% | 55.7% | -3% | 14% | 35.2% | -1% | 19% | 53.7% | 3% | 5% | 13.8% | -4% | 6% | 50.5% | -2% | 24% | 67.6%
